The structures appear in SMILES notation. The panel holds about 83,000 compounds, 20% with a hit somewhere; the sample as a whole holds those more often.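 Assay: single dose, 48 h. Readout: percent growth (0 = no net growth; negative = cell death). Active: <10.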 Unmarked numbers belong to inactive results. Activity calls are given as the source filed them.

Experimental findings from PubChem BioAssay (NCI) are described below.

The subject of the experiment is SN12C renal. The experiment is described as follows: NCI-60 one-dose screen, 48 h (100 = growth as untreated, 0 = no growth, -100 = all killed). Conditions: 10 µM unless noted.
Regarding `CCOC(=O)c1nn(CC(O)c2ccccc2)c(NC(=O)Nc2cccc(F)c2)c1C` (stereo not drawn), the growth is 87.5%.
`O=C(N/N=C\c1ccccc1S(=O)(=O)O)N/N=C/c1ccccc1S(=O)(=O)O`: the growth is 102%.
Take `CC[C@]12C=CCN3CC[C@@]4(c5ccc(OC)cc5N(C)[C@H]4[C@@](O)(C(=O)OC)[C@@H]1OC(=O)CCC[P+](c1ccccc1)(c1ccccc1)c1ccccc1)[C@@H]32`: the growth was 2.73% (active).
Next, `CCCn1nc(C(=O)N(C)Cc2ccccc2)c2c1CCC(N1CCc3ccccc31)C2` (stereo not drawn): 98.9%.
For `C=C1C(=O)O[C@H]2[C@H]1CC/C(COC(=O)/C=C\C(=O)NCc1ccc(Cn3c(=O)sn(CCCl)c3=O)cc1)=C\CC[C@@]1(C)O[C@@H]21`, the growth was 89.9%.
Turning to `COC(=O)c1ccc(NC(=O)Nc2ccc(C(=O)OC)cc2)cc1`, the growth was 78.9%.
In the case of `O=C(O)c1cn(C2CC2)c2cc(N3CCN(C(=O)Nc4nc(-c5ccc(Br)cc5)cs4)CC3)c(F)cc2c1=O`, the growth was 6.36% (active).
`NC(=O)c1c(NC(=O)c2cccc(C(F)(F)F)c2)sc2c1CCC(=O)C2`: the growth was 3.64% (active).
On to `CC1=C(C(=O)Nc2ccccc2)C(c2ccc3c(c2)OCO3)NC(=S)N1` (stereo not drawn), for which the growth is 104%.
On to `NS(=O)(=O)c1ccc(-c2cc(-c3nnc(SCC(=O)Nc4ccc(C(=O)/C=C/c5ccc(Cl)cc5)cc4)n3-c3ccccc3)c3ccccc3n2)cc1`, for which the growth was 94.9%.
As to `COC(=O)c1cc(Br)ccc1O`, the growth is 99.5%.
On to `C=C1C(=O)O[C@H]2[C@H]1CC/C(COC(=O)/C=C/C(=O)OC/C1=C/CC[C@@]3(C)O[C@H]3[C@H]3OC(=O)C(=C)[C@@H]3CC1)=C\CC[C@@]1(C)O[C@@H]21`, for which the growth is 4.73% (active).
Under `CNC1=CC(=O)c2c(C(=O)OC)c(C)[n+]([O-])c(C)c2C1=O` stands 40%.
In the case of `O=C(Nc1ncccc1OCc1ccccc1)NC1CCCCCC1`, the growth was 78.6%.
On to `O=C1/C(=C\c2cccc3nccnc23)SC(=S)N1CCc1ccc(O)cc1`, for which the growth is 84.9%.
In the case of `O=C1/C=C/[C@@H](O)[C@@H]2C[C@@H](O)C[C@H]2/C=C/CCC[C@@H](O)CCO1`, the growth was 106%.
Next, `Cc1ccc(CNc2c3ccccc3nc3ccccc23)cc1`: 24.9%.
Regarding `Cc1ccnc(Nc2ccc([N+](=O)[O-])c(NCCN3CCOCC3)n2)c1`, the growth is 36.6%.
Next, `CSc1nn2c(-c3ccc4ccccc4c3)ccnc2c1C#N`: 23.4%.
Turning to `COc1cc2nc3sc(C(=O)Nc4ccc(C(=O)OC(C)C)cc4)c(C(=O)Nc4ccc(Cl)cc4C)n3c(=O)c2cc1OC`, the growth is 102%.
For `COC(=O)/C=C1/SC(=Nc2ccc([N+](=O)[O-])cc2)N(CCc2c[nH]c3ccc(O)cc23)C1=O`, the growth was 45.8%.
Take `O=S1(=O)C=C(c2ccccc2)C(c2ccccc2)=C1`: the growth was 12.8%.
On to `O=C(O)COc1ccc(Cl)c(Cl)c1`, for which the growth is 114%.
In the case of `O=C1/C(=C/c2ccccn2)NC(=S)N1c1ccccc1Cl`, the growth was 58.1%.
For `CCS/C(Nc1ccccc1)=C(\C#N)C(=O)Nc1ccc(OC)cc1`, the growth was 37.8%.
With `COc1ccc(C(=O)N2c3ccccc3Sc3ccccc32)c(C(F)(F)F)c1`, the growth was 40.1%.
Next, `Cc1ccc(-c2csc(NC(=O)c3ccccc3CN3C(=O)c4ccccc4C3=O)n2)cc1`: 94.5%; `CNC(=O)c1cc(Oc2cccc3nc(NC(=O)Nc4cc(C(F)(F)F)ccc4Cl)ccc23)ccn1`: 93.5%.
